Bioassay records as filed in PubChem BioAssay.
An excerpt weighted towards active compounds, which were near 13% of everything screened.
miR-21 act: qHTS Assay for Modulators of miRNAs and/orActivators of miR-21 | HeLa miR-21 FLuc reporter, luciferase, 48 h | 340,000 tested, under 10 active | Potency, µM (top dose mostly 38.3 µM), without a hit: at the top dose activity change, positive = activation, hits mostly activators;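 note: % of control where 0% means no effect; miR-21 action dims this reporter so a rising signal means less miR-21 action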
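Using DMEM plus 10% FBS, HeLa miR-21-FLuc cells are incubated with test compounds (final up to about 40uM) for 48 hours; firefly luciferase signal is then imaged following reagent-mediated lysis.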
G9a block: qHTS Assay for Inhibitors of Histone Lysine Methyltransferase G9a | Potency, µM (series often up to 102 µM), for inactives: top-dose activity, negative = inhibition, most hits filed as inhibitors | AID 504332, 2011 | Histone-lysine N-methyltransferase EHMT2 (Homo sapiens), Q96KQ7 | 350,000 compounds, 8.8% hits | G9a H3K9 monomethylation, AlphaScreen, 2 h; note: potency is the fitted concentration of half-maximal effect; % is set by controls: 0 for no effect and ±100 for the full control effect; nearly all actives have a fitted effect of over 75% in size
Target sequence (Q96KQ7 913-1193 limits assumed): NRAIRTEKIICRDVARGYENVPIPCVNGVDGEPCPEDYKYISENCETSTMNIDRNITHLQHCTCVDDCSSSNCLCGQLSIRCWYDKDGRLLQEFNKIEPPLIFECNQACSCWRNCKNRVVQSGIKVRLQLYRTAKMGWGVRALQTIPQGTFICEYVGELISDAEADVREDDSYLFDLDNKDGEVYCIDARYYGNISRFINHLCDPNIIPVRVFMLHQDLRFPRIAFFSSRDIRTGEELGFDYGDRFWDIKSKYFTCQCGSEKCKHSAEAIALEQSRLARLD
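Step 1: enzyme (final 20 nM) with compound, 15 min RT. Step 2: substrate peptide 500 nM and SAM 20 uM, 2 h RT. Step 3: anti-H3K9me1 antibody and AlphaScreen beads, 10 min, then plate read.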
Sfp PPTase inh: qHTS Assay for Inhibitors of Bacillus subtilis Sfp phosphopantetheinyl transferase (PPTase); 4'-phosphopantetheinyl transferase ffp (Bacillus subtilis), Q9F4F7; Biochemical Sfp PPTase activity, qHTS; Potency, µM, for inactives: largest response in the series, negative = inhibition, usual class: inhibitors; 310,000 compounds, 3.5% hits;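 note: the enzyme is Sfp with the accession as filed and its product quenches rhodamine fluorescence; potency is the fitted concentration of half-maximal effect; 0% = enzyme reaction without inhibitor and -100% = no enzyme wells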
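Sfp 15 nM + cpd, 15 min RT; start w/ rhodamine-CoA 5 uM, BHQ-2-YbbR 12.5 uM (final); 50 mM Hepes pH 7.6, 10 mM MgCl2, 0.01% NP-40, 0.01% BSA; read 525/598 nm at 0 and 30 min.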
ALDH1A1 inh: qHTS Assay for Inhibitors of Aldehyde Dehydrogenase 1 (ALDH1A1); Potency, µM (doses to about 75.3 µM), without a hit: at the top dose activity, negative = inhibition, most hits filed as inhibitors; Purified ALDH1A1, NADH fluorescence, propionaldehyde substrate; 220,000 compounds, 7.3% hits; Aldehyde dehydrogenase 1A1 (Homo sapiens), P00352; active = well fitted inhibition curve with a large enough effect, not every such curve was filed as active; inconclusive = small, poorly fitted or top-dose-only effect, or another doubt; inactive = no such curve, though single readings can be large or run the other way;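 note: potency is the fitted concentration of half-maximal effect; plate controls were no enzyme wells and a reference inhibitor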
Target sequence (P00352 whole entry, looked up): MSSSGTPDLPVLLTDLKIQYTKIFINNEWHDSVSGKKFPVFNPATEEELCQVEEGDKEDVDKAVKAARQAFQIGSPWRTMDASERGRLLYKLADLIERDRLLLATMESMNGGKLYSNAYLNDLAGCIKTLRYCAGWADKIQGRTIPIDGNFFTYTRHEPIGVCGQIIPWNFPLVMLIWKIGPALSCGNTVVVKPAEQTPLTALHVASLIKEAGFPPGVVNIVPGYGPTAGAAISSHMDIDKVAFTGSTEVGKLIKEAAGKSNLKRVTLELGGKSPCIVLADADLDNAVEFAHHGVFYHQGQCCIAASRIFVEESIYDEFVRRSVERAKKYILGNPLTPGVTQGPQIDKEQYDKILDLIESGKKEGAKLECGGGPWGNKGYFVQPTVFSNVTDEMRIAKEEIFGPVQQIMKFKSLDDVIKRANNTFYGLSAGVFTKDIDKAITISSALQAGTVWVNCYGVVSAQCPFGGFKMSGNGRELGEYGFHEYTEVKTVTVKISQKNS
Lamin A splicing: qHTS Assay for Modulators of Lamin A Splicing; HeLa LMNA splicing GFP/RFP minigene ratio, 48 h; Potency, µM (highest dose often 46.1 µM), without a hit: top-dose ratio change, negative = inhibition, most hits filed as inhibitors; 200,000 compounds, 0.01% hits; active = well fitted inhibition curve with a large enough effect in the signal ratio, with a control signal flat, not every such curve was filed as active; inconclusive = small, poorly fitted or top-dose-only effect, or effect the other way, or a change in a side signal; the % refers to the signal ratio; note: potency is the fitted concentration of half-maximal effect; % is set by controls: 0 for no effect and ±100 for the full control effect
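S3 HeLa cells stably expressing lamin A-EGFP splicing minigene plus DsRed2, 600 cells/well, 48 h compound exposure at 37C. Laser-scanning cytometry; analysed as GFP (500-530 nm)/RFP (575-640 nm) total intensity ratio; 0.5% DMSO vehicle.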
KDM4E inh: qHTS Assay for Inhibitors of Human Jumonji Domain Containing 2E (JMJD2E); Potency, µM (highest dose often 57.1 µM), for the others: at the highest dose activity change, negative = inhibition, usual class: inhibitors; 230,000 compounds, 1.6% hits; AID 2147, 2009; Lysine-specific demethylase 4E (Homo sapiens), B2RXH2; JMJD2E catalytic domain, FDH-coupled NADH fluorescence (FDH is formaldehyde dehydrogenase);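 note: potency is the fitted concentration of half-maximal effect; 0% = wells with enzyme and -100% = buffer wells without enzyme; nearly all actives have a fitted effect of over 50% in size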
* hit, by the source's call; u = inconclusive; x = not tested or not shown; [ ] = another dose, or the depositor's remark. Unless noted, calls come from the whole dose curve; as a rule, active = well fitted curve in the direction sought with a large enough effect; inconclusive = small, poorly fitted or top-dose-only effect, or another doubt; inactive = no such curve, though single readings can be large; an effect the other way counts as inactive or inconclusive.

SMILES	miR-21 act	G9a block	Sfp PPTase inh	ALDH1A1 inh	Lamin A splicing	KDM4E inh
O=C(NC1CCCCC1)C(c1cc2c(cc1[N+](=O)[O-])OCO2)N1CCCCC1 (configuration not stated)	-24.2%	-5.8%	-13.9%	28.2µM*	-4.5%	u
CC1Cc2cc(/C(O)=C3/C(=O)C(=O)N(Cc4ccco4)C3c3cccs3)ccc2O1 (configuration not stated)	-40.8%	-10.5%[12.7 µM]	28.2µM*	-2.5%	-10.2%	-1.9%
COc1ccccc1Nc1nnc(SCc2cc(=O)n3cc(C)ccc3n2)s1	-10.7%	12.6µM*	9.6%	-8.3%	-24.8%	3.2%
CSCCC(NC(=O)c1ccccc1)C(=O)N1CCN(C(c2ccccc2)c2ccccc2)CC1 (configuration not stated)	-5.3%	x	12.1%	x	x	x
CN(C)c1cccc(C(=O)Nc2ccc(-c3nc4ccccc4s3)cc2)c1	23.2%	1.4%[59 µM]	x	x	22.2%[46 µM]	x
COc1ccc(CNc2ccc(C)c(C)c2)cc1	-47.2%	44.7µM*	12.5%	-6.1%	u	-8.7%
COc1ccc2c(c1)O[C@H](c1ccc3c(c1)OCO3)[C@@H](OC(=O)Nc1ccc(C)c(Br)c1)C2=O	x	x	-1.6%	-3.5%	x	-13.3%
CCN(CC)S(=O)(=O)c1ccc2c(c1)N(CC(=O)Nc1ccc(C)cc1C)C(=O)C1CCCN21 (configuration not stated)	3.6%	14.1µM*	x	x	x	x
COCCNC(=O)C(=O)Nc1ccc2nc3n(c(=O)c2c1)CCCCC3	12.8%	-0.9%[59 µM]	x	x	x	x
COc1ccc(O)c(C(=O)CC(=O)c2ccc(F)cc2)c1	11.7%	79.4µM*	2.3%	1.4%	10.9%	u
CC(/C=N/Nc1nc(C)cc(C)n1)=C\c1ccc(C(C)C)cc1	-8.3%	39.8µM*	5.8%	5.5%	u	3.4%
NC(=O)[C@@H]1CCOc2c(F)cc([N+](=O)[O-])cc2C(=O)N[C@@H](CO)C(=O)NCC(=O)N1	-4.5%	u	4.4%	u	6.5%	-4.8%
COc1cc(C2C3=C(Nc4ncnn42)c2ccccc2CC3)cc(OC)c1OC (configuration not stated)	19.9%	31.6µM*	-10.8%	-4.6%	u	-3.9%
O=C(Nc1nnc(C(F)(F)F)s1)c1ccc(Br)s1	-4.2%	50.1µM*	2.2%	2.2%	u	-10.4%
CC1CCN(C(=O)CCN2C(=O)/C(=C/c3cccs3)SC2=S)CC1	-3.5%	31.6µM*	7.5%	x	x	x
O=S(=O)(c1ccccc1F)N1CCN(CCc2ccccc2)CC1	15.0%	-5.0%	0.8%	x	x	x
COc1cc(CN(C(=O)c2cccc(C)c2)c2ccccn2)cc(OC)c1OC	5.8%	3.1%[59 µM]	x	x	15.0%[46 µM]	x
O=C1C=C(Nc2ccc(F)cc2)c2ccccc2C1=O	x	7.94µM*	x	x	x	x
COc1ccc(C2/C(=C(\O)c3ccc4c(c3)OCCO4)C(=O)C(=O)N2c2nc(C)c(C(C)=O)s2)cc1 (configuration not stated)	-24.0%	44.7µM*	44.7µM*	x	x	x
CC1=C(CC/C(C)=N/NC(N)=S)C(C)(C)CCC1	1.2%	u	44.7µM*	28.2µM*	7.5%	-6.3%
CCOC(=O)CC1C(=O)NCCN1C(=O)c1cc2c(=O)n3ccccc3nc2s1 (configuration not stated)	-22.2%	89.1µM*	-3.2%	u	-6.3%	u
O=S(=O)(c1ccc(OC(F)(F)F)cc1)N1CCC(c2nc3ccccc3s2)CC1	5.0%	5.1%[59 µM]	x	x	x	x
COc1cc(N=C2C(=O)N3c4c(cccc42)C(C)=CC3(C)C)cc(OC)c1	-3.8%	8.91µM*	6.2%	0.794µM*	-1.1%	-19.6%
CCOC(=O)c1cnc(-n2nc(C)cc2C)nc1Nc1ccccc1OC	-4.5%	-21.6%	11.6%	3.8%	2.4%	1.9%
Cn1c(=O)c2c(nc(CN3CCCCC3)n2CCc2ccccc2)n(C)c1=O	-0.2%	-5.0%	18.3%	u	1.0%	-0.9%
SMILES	miR-21 act	G9a block	Sfp PPTase inh	ALDH1A1 inh	Lamin A splicing	KDM4E inh
COc1ccc(-n2nc(C(=O)NCC(=O)N3CCN(c4ccccc4)CC3)c3ccccc3c2=O)cc1OC	-20.6%	44.7µM*	26.4%	x	x	x
C=CCNC(=O)/C(C#N)=C\c1cc(Cl)c(OCC)c(OC)c1	-3.5%	-11.4%	-12.2%	u	-21.1%	u
Cc1cccc(C)c1Nc1nnc(SCC(=O)c2ccc(Br)s2)s1	-0.3%	-14.8%[59 µM]	2.1%	-6.3%	u	-8.7%
COc1cc(/C=C2\SC(=S)N(CC(=O)Nc3ccccn3)C2=O)cc(OC)c1OC	17.2%	u	-5.1%	u	-28.6%	0.4%
O=C(NC(=S)N1CCCCCC1)c1ccccc1Cl	-2.6%	52.5%[59 µM]	-12.5%	-2.2%	x	1.5%
O=C1CC(SCc2nc3ccccc3[nH]2)C(=O)N1c1ccc(Cl)cc1 (configuration not stated)	-4.9%	17.8µM*	-8.1%	25.1µM*	7.5%	3.5%
NC(=O)CC1NC(=O)c2cc([N+](=O)[O-])cc(I)c2OCCC(C(N)=O)NC(=O)[C@@H]2CCCN2C1=O (some centres not stated)	-6.9%	79.4µM*	30.1%	11.9%	-3.9%	-4.5%
Cc1ccc(O)c(NC(=O)c2cc([N+](=O)[O-])ccc2Cl)c1	u	u	u	-1.0%	x	-1.4%
CCOC(=O)c1cc(=O)c2ccc(OCC(=O)Nc3ccc(F)cc3)cc2o1	-0.6%	x	1.0%	x	x	-1.3%
Cn1c(N)c(C(=O)CN2CCc3ccccc3C2)c(=O)n(C)c1=O	-1.5%	8.91µM*	21.4%	-15.2%	-5.7%[46 µM]	-28.7%
CN(C)c1ncc2nc(-c3cccs3)c(=O)n(CCC#N)c2n1	x	5.1%[0.501 µM]	-0.4%	u	-3.4%	x
COc1cccc(/C=C/C(=O)Nc2ccc(OC)nc2)c1	-20.2%	24.1%[59 µM]	-6.4%	u	u	-4.1%
CC(=O)C1=C(O)C(=O)N(c2cccnc2)C1c1cccc([N+](=O)[O-])c1 (configuration not stated)	-2.8%	u	0.8%	x	x	u
Cc1ccsc1/C=C1\SC(N)=NC1=O	-39.1%	8.7%	3.5%	23.1%	3.2%	4.1%
Cc1cc(C(=O)N2CCCC(Nc3ccc(C(C)C)cc3)C2)nn1C (configuration not stated)	2.7%	u	4.7%	x	x	x
CC(=O)c1coc2c1cc(O)c1ccccc12	-32.3%	-21.3%	5.3%	-8.7%	-1.2%	-3.4%
Cc1ccn(-c2cc(O)c(-n3ccc(C)n3)cc2O)n1	-15.3%	3.55µM*	-46.8%	u	x	u
CN(C)CC/C=C1/c2cc(F)ccc2CSc2ccc(F)cc21	21.3%	0.0%[59 µM]	19.6%	8.2%	-8.8%	-4.7%
